Screening data deposited in PubChem BioAssay by several laboratories.
GPR7 antag = GPR7 receptor antagonists, primary screen, cell-based, fluorescence, single concentration; 290,000 tested, 1.1% active; inhibition, % at 4.4 µM; GPR7-expressing cells, fluorescence antagonist assay; in the data active = inhibition above about 16%, passing the limit was not always enough;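 also: cells stimulated with the agonist NPW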
Target sequence (P48145 whole entry, looked up): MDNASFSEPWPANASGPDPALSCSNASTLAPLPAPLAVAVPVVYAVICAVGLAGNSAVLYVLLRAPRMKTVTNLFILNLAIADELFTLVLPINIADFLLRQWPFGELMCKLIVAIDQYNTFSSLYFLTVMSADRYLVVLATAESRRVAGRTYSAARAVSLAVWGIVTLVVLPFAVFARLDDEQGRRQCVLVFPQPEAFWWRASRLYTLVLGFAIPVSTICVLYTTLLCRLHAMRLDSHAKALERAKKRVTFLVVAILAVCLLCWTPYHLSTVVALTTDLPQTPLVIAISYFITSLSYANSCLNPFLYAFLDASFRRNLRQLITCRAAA
VLA-4 inh = inhibition in human VLA-4 binding assay, primary screen, VLA-4 allosteric modulator project, MLPCN library, flow cytometry, VLA-4 expressing cells; inhibition, % (about 7 µM as worked out from the volumes in the protocol); 330,000 tested, 0.2% active; ligand binding flow cytometry; Integrin alpha-4 (Homo sapiens), P13612; in the data active = inhibition above about 50%
p-CIP stab down = p/CIP-EGFP fusion destabilizers, primary screen, fluorescence, F442A cells; 290,000 tested, 0.01% active; 16 h; decrease of EGFP signal, % at 10 µM; Q05BA5; AID 1984, 2009;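 active = EGFP signal decrease of at least 30% at 10 µM or well 3 SD below plate mean, unless failing retest; inactive = the rest, including hits failing retest or dose response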
JMJD2C inh = inhibitors of GASC-1 histone demethylase, primary screen, biochemical, fluorescence, DELFIA europium; Lysine-specific demethylase 4C (Homo sapiens), Q9H3R0; GST-JMJD2C(1-420) H3K9me3 demethylation; inhibition, % at 2.35 µM; 330,000 tested, 0.069% active; AID 2099, 2009;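 active = more than half of a compound's replicate wells show inhibition beyond 50%, single wells judged on their own value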;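 also: signal counts dimethyl H3K9 product captured on neutravidin plate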
GPR7 antag cf = GPR7 receptor antagonists, confirmation, cell-based, fluorescence, single concentration; shares compounds with GPR7 antag; GPR7-expressing cells, calcium fluorescence antagonist mode; inhibition, % at 4.4 µM; 2,400 tested, 52% active; AID 1952, 2009; in the data active = inhibition above about 24%;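 also: stimulated with the GPR7 agonist NPW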
MCHR1 antag = MCHR1 antagonists in cells, counter-screen for GPR7 antagonist project, cell-based, fluorescence, human | shares compounds with GPR7 antag | MCHR1-expressing cells, fluorescence antagonist assay | inhibition, % at 4.4 µM | 2,400 tested, 62% active | AID 2148, 2009; in the data active = inhibition above about 22%
A number is an active result; – = inactive; · = no result given. An excerpt weighted towards active compounds, which were near 1.2% of everything screened.

SMILES | GPR7 antag | VLA-4 inh | p-CIP stab down | JMJD2C inh | GPR7 antag cf | MCHR1 antag
CC(=O)NC(=S)Nc1sc2c(c1C(N)=O)CCC(C)C2 (stereo not drawn) | – | – | – | – | · | ·
Cc1cc(C)cc(NC(=O)Nc2ccc3c(c2)N(C)C(=O)CS3)c1 | 25 | – | – | – | 30 | 76
O=S(=O)(c1ccc(F)cc1)N1CCc2ccccc21 | – | – | – | – | · | ·
O=c1cc(-c2ccc(O)cc2)oc2c(C3O[C@H](CO)[C@@H](O)[C@H](O)[C@H]3O)c(O)cc(O)c12 (stereo partly drawn) | · | – | · | · | · | ·
COCCNC(=O)/C(C#N)=C\c1ccc(CNS(=O)(=O)c2ccc(C)cc2)o1 | – | – | – | – | · | ·
COC(=O)[C@@]1(Cc2ccccc2)[C@H]2c3cc(C(=O)N4CCCC4)n(Cc4ccsc4Br)c3C[C@H]2CN1C(=O)c1ccccc1 | 45.6 | – | – | – | 37.3 | 25.6
O=S(=O)(Nc1ccc(S(=O)(=O)Nc2ncccn2)cc1)c1ccccc1 | – | – | – | – | · | ·
COc1cc(-c2n[nH]c(=S)n2/N=C/c2cccn2C)cc(OC)c1OC | 80 | – | – | – | 88 | 74
Clc1ccc(OCCOCCNCc2ccccc2)cc1Cl | 90 | – | – | – | – | 27
O=C(OC1C2CCC1C1CN(CCc3ccccc3)CC12)c1ccccc1 (stereo not drawn) | 42.4 | – | – | – | 42.1 | 23.7
Cc1ccc(S(=O)(=O)N2CCOC2CNC(=O)C(=O)NCCN2CCOCC2)cc1 (stereo not drawn) | – | – | – | – | · | ·
Cc1ccc(O)c(NC(=O)c2cc([N+](=O)[O-])ccc2Cl)c1 | – | – | – | – | · | ·
CCCCn1c(N)c(N(CC(C)C)C(=O)c2cc3c(s2)CCCCC3)c(=O)[nH]c1=O | · | – | · | – | · | ·
COc1ccc2[nH]cc(CCNC(=O)Cc3ccc(F)cc3)c2c1 | – | – | – | – | · | ·
CC(C)CC[n+]1ccccc1/C=C/c1ccc(N(C)C)cc1 | 76 | – | – | – | 78 | 72
CC(=O)N1CCOc2ccc(S(=O)(=O)N3CCC(C(=O)NCc4ccc(C)cc4)CC3)cc21 | – | – | – | – | · | ·
CCOC(=O)CSc1nnc(CNC(=O)c2ccc(S(=O)(=O)N3CCCC3)cc2)n1C | – | – | – | – | · | ·
CCCCNCCOc1ccccc1-c1ccccc1 | 22 | – | – | – | 27 | 29
O=C(Cc1cccc(F)c1)N1CCCC(CO)(Cc2ccc(F)cc2F)C1 (stereo not drawn) | – | – | – | – | · | ·
CCC(C)(C)NC(=O)CN(Cc1ccccc1Cl)C(=O)CCC(=O)Nc1cc(C)ccn1 | – | – | – | – | · | ·
NC(=O)CN1C(=O)C(=O)N(Cc2ccc(F)cc2)C1=O | – | – | – | – | · | ·
CCn1c(-c2ccc(N(C)C)cc2)nc2ccccc21 | 36.8 | – | – | – | – | 25.7
Cc1ccc(OCC(=O)Nc2ccc3c(c2)nc(CCN2CCCCC2)n3C)cc1 | 21.9 | – | – | – | – | –
COc1ccc(C=O)cc1COc1ccc([N+](=O)[O-])c(C)c1 | 23 | – | – | – | 49 | 44
CCOc1ccccc1CNCCNC(=O)c1nonc1N | – | – | – | – | · | ·
SMILES | GPR7 antag | VLA-4 inh | p-CIP stab down | JMJD2C inh | GPR7 antag cf | MCHR1 antag
Cc1ccc(S(=O)(=O)NCc2ccc(/C=C(/C#N)C(=O)NCc3ccccc3)o2)cc1 | 24 | – | – | – | 50 | 58
Fc1ccccc1CNCC1CCCO1 (stereo not drawn) | – | · | – | – | · | ·
Cc1ccc2sc(N(CCCN(C)C)C(=O)c3nc4ccccc4s3)nc2c1C | – | – | – | – | · | ·
Cc1ccc(C2CC(c3ccc(F)cc3)Nc3nc(N)nn32)cc1 (stereo not drawn) | 21 | – | – | – | – | –
Cc1cccc2sc(N(CCCN(C)C)C(=O)c3ccc4ncsc4c3)nc12 | 26 | – | – | – | 39 | 29
CCN(CC(=O)NCc1ccc(Cl)cc1)S(=O)(=O)c1ccc(NC(C)=O)cc1 | – | – | – | – | · | ·
OCCCc1nc2ccccc2n1CCOc1ccccc1 | – | – | – | – | · | ·
CCc1cccc(CC)c1NC(=O)COC(=O)C1(c2ccc(Cl)cc2)CCCC1 | 42 | – | – | – | 36 | 51
Cc1ccc(S(=O)(=O)N(c2cccc(C(F)(F)F)c2)C2C=CS(=O)(=O)C2)cc1 (stereo not drawn) | 23 | – | – | – | – | –
CN(Cc1ccccc1)C1=CC(=[N+]2CCCCC2)CC(C)(C)C1 | 39.5 | – | – | – | 57.0 | 48.4
Cc1cccc2sc(N(CCCN(C)C)C(=O)c3nc4ccccc4s3)nc12 | – | – | – | – | · | ·
O=C(c1ccc(Cl)cc1)C(CN1CCCCC1)c1ccccc1 (stereo not drawn) | 55 | – | – | – | 65 | 82
Cc1ccc(NC(=O)c2nc(S(=O)(=O)Cc3ccccc3)ncc2Cl)cc1 | 35.4 | – | – | – | 59.8 | 98.3
Cc1cc2[nH]c(=O)c(=O)[nH]c2cc1S(=O)(=O)Nc1cccc(C)c1C | – | – | – | – | · | ·
O=S(=O)(Nc1ccc(O)c(NS(=O)(=O)c2ccccc2)c1)c1ccccc1 | – | – | – | – | · | ·
NC(=O)c1cc2c3ccccc3ccn2c1-c1ccccc1 | – | – | – | – | · | ·
O=C(Nc1cccc(Cl)c1)OCc1cn(-c2ccccc2)nn1 | – | – | – | – | · | ·
O=C(CNS(=O)(=O)c1ccc([N+](=O)[O-])cc1)N/N=C\c1ccc(O)cc1 | 41 | – | – | – | 46 | 34
COc1cc(-c2nc3ccccn3c2/N=C/c2cc(OC)c(OC)c(OC)c2)ccc1O | – | – | · | – | · | ·
COc1ccc(S(=O)(=O)Nc2cc3c4c(c2)CCC(=O)N4CCC3)cc1C | · | – | · | – | · | ·
Cc1ccc(C)c(-n2c3nc(=O)[nH]c(=O)c-3cc3cc([N+](=O)[O-])ccc32)c1 | 22 | – | – | – | 42 | 43
Cc1cccc(N2C(=O)C3CCCN3C2=S)c1 (stereo not drawn) | – | – | – | – | · | ·
CCc1ccccc1NC(=O)CNC(=O)c1ccccc1OCc1c(C)noc1C | · | – | · | – | · | ·
Cc1cccc(CS(=O)(=O)c2ncc(Cl)c(C(=O)Nc3c(C)cccc3C)n2)c1 | 50.6 | – | – | – | 58.0 | 97.4
Cc1cccc2cc(CNCC3CCCO3)c(Cl)nc12 (stereo not drawn) | 22 | – | – | – | – | –
O=C(CCn1ccc2ccccc21)Nc1ccc(N2CCOCC2)cc1 | 30 | – | – | – | – | –
O=P(c1ccccc1)(c1ccccc1)C1CCCO1 (stereo not drawn) | 42 | – | – | – | – | –
Cc1ccc2sc(N(CCCN(C)C)C(=O)CCS(=O)(=O)c3ccccc3)nc2c1C | 48 | – | – | – | 43 | 51
OCCNCc1ccc(OCc2ccc(Cl)cc2Cl)cc1 | 30.6 | – | – | – | 40.4 | 43.0
